49 molecules from PubChem BioAssay AID1240 (Sanford-Burnham Center for Chemical Genomics, 2008) can be followed below.

SMILES strings stand for the structures. Where “and” joins values, the source holds several entries; their conditions need not be identical. Identical values can stand only once. Hit rate of the full screen: of about 50,000 compounds, about 800 (1.6%) showed an effect of 50% or more. The full list was thinned out, with strong results kept by preference.

This assay deals with Bcl-2-like protein 10 (Homo sapiens) (UniProt Q9HD36). Description: TR3 peptide-Bcl-B binding displacers, biochemical primary FP assay, phenotype converters (AID 1240).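 Also: 0% = Bcl-B with tracer peptide and DMSO and 100% = tracer peptide lacking Bcl-B.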 Conditions: GST-Bcl-B / FITC-TR3 peptide fluorescence polarization; stronger effect = higher value; compound at 3.75 mg/L. A general note: Polarisation of emitted light reports the rotation of a fluorescent probe.
Bcl-2-like protein 10 (Homo sapiens), sequence (Q9HD36 whole entry, looked up): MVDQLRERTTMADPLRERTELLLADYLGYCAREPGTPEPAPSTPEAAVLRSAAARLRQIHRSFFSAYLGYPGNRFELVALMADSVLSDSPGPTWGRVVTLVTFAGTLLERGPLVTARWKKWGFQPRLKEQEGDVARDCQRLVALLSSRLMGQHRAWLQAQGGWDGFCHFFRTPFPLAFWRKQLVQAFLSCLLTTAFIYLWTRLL
`Cc1ccccc1-n1c(=S)[nH]c2ccccc2c1=O`: the displacement was -11% and -8.7%.
Then `O=c1[nH]c(=O)n(Cc2ccccc2)c(O)c1C=C1C=Nc2ccccc21`, with 8.6%.
Then `Nc1ccc(Br)cc1C(=O)c1ccc(Cl)cc1Cl`, with 10%; and `Cc1cccc(N2C(=O)NC(=O)/C(=C/c3ccc(-c4ccc([N+](=O)[O-])cc4C)o3)C2=O)c1`, with 76.7%.
Then `COc1ccc(OC)c(N2C(=O)CC(=O)NC2=O)c1`, with -5.1%; and `CC(C)c1ccc(N2C(=O)CC(=O)NC2=O)cc1`, with -5.9%.
As for `C(=NCCCN1CCOCC1)c1c[nH]c2ccccc12`, the displacement was determined as 2.6%.
Then `CCn1cc(C=C2C(=O)NC(=S)NC2=O)c2ccccc21`, with 136%; and `CC(C(=O)c1ccc(Cl)cc1Cl)n1cncn1` (centres undefined), with -2.3%.
On to `Cc1ccc(-c2nc3ccccc3c(=O)n2-c2nccs2)cc1`, for which the displacement was -0.6%.
For the molecule `O=Cc1cn(Cc2ccc(Br)cc2)c2ccccc12`, the displacement came to 0.2%.
In the case of `COc1ccc(N2C(=O)NC(=O)/C(=C/c3cn(CC(=O)Nc4ccccc4)c4ccccc34)C2=O)cc1` it was 88.8%; in that of `COc1ccc(C=C2C(=O)NC(=S)NC2=O)cc1OCc1ccccc1Cl`, 8.2%.
In the case of `O=C1NC(=S)NC(=O)C1=Cc1ccc(-c2cc(Cl)c([N+](=O)[O-])cc2Cl)o1` it was 19.3%; in that of `O=C1NC(=O)N(c2cccc(Br)c2)C(=O)/C1=C/c1ccco1`, 5.2%.
In the case of `O=C(Nc1ccc(Br)cc1C(=O)c1ccccc1)c1ccc(F)cc1` it was 8.4%.
As to `CCOc1cc(C)cc2oc(=O)c3c(c12)CCC3`, the displacement was found to be -1.5%.
In the case of `O=C1c2ccccc2NC(c2ccccc2F)N1c1ccccc1` (centres undefined) it was -0.3%; in that of `COc1cc(C=C2C(=O)N(C)C(=O)N(C)C2=O)ccc1OCCOc1ccccc1`, 54.3%.
In the case of `COc1ccccc1OCCn1cc(C=C2C(=O)NC(=O)NC2=O)c2ccccc21` it was 38.7%; in that of `CC1(C)C(C(=O)Nc2cccc3ccccc23)C1(C)C`, 3.9%; in that of `CC(C)CCn1c(=O)c(C(=O)Nc2ccc(I)cc2)c(O)c2ccccc21`, 7.1%.
Then `Cc1cc(/C=C2\C(=O)NC(=S)N(c3ccccc3F)C2=O)c(C)n1C`, with 14.1%.
For the molecule `Cc1cc(-c2ccc(C=C3C(=O)NC(=O)NC3=O)o2)ccc1[N+](=O)[O-]`, the displacement came out at 13.1%.
In the case of `O=C1NC(=O)N(c2cccc(Br)c2)C(=O)/C1=C/c1ccc(-c2ccc(C(=O)O)cc2)o1` it was -56.7%.
In the case of `COc1ccc(C=C2C(=O)NC(=O)NC2=O)cc1OCc1ccc(Cl)cc1Cl` it was 150%.
Then `COc1ccc(N2C(=O)NC(=O)/C(=C/c3ccc(SC)cc3)C2=O)cc1`, with -9.4%; and `CCc1ccc(/C=C2/C(=O)NC(=O)N(c3ccc(OC)cc3)C2=O)cc1`, with -18.1%; and `CN1C(=O)C(=Cc2cn(Cc3ccc(F)cc3)c3ccccc23)C(=O)N(C)C1=O`, with 138%.
For the molecule `O=c1c2ccccc2[nH]c(=S)n1-c1ccccc1`, the displacement was found to be -9.7%.
Then `COc1ccc(N2C(=O)NC(=O)/C(=C/c3ccc(-c4cccc(Cl)c4)o3)C2=O)cc1`, with 69%; and `O=C1NC(=O)C(=Cc2ccc(-c3cc([N+](=O)[O-])ccc3O)o2)C(=O)N1`, with 109%; and `CCC1CN(C)CCC1(O)c1ccccc1` (centres undefined), with -6.1%.
Then `COc1cccc(-n2c(/C=C/c3ccco3)nc3ccccc3c2=O)c1`, with 106%; and `COc1ccccc1CN1CCN(Cc2ccccc2F)CC1`, with -5.2%; and `O=Cc1cn(Cc2cccc3ccccc23)c2ccccc12`, with -2.4%.
In the case of `CCOc1ccc(N2C(=O)/C(=C/c3cc(Cl)ccc3O)C(=O)NC2=S)cc1` it was 0.4%; in that of `CN1C(=O)C(=Cc2ccccc2Cl)C(=O)N(C)C1=O`, -0.3%.
As for `O=c1c2ccccc2nc(/C=C/c2ccc(O)c(O)c2)n1-c1ccccc1`, the displacement was 1.9%.
In the case of `CCC(C)N1CCN(C(=O)COc2ccc(Cl)cc2)CC1` (centres undefined) it was 9.2%; in that of `Cc1cc(C=C2C(=O)NC(=O)NC2=O)c(C)n1-c1ccc(N(C)C)cc1`, 0.1%.
Then `O=C(N/N=C1/CN2CCC1CC2)c1ccc(O)cc1`, with 17.8%; and `CN1C(=O)NC(=O)/C(=C/c2ccc(I)o2)C1=O`, with 9.2%; and `COc1ccc(CN2CCN(C(=O)Cc3ccccc3)CC2)cc1Br`, with -10%.
Take `O=C(Cc1ccccc1)N1CCN(Cc2cccnc2)CC1`: the displacement is 9.9%.
Then `Cc1cc(/C=C2\C(=O)NC(=O)N(c3ccc(Cl)cc3)C2=O)c(C)n1C`, with 1.7%; and `COc1cccc(CN2CCNCC2)c1OC`, with 15.6%.
On to `COc1ccccc1-n1c(/C=C/c2ccc(O)c(O)c2)nc2ccccc2c1=O`, for which the displacement was found to be -24.6%.
In the case of `Cc1ccc(-n2c(/C=C/c3ccc(O)c(O)c3)nc3ccccc3c2=O)cc1` it was 54.7%.
